Measured values: PubChem BioAssay
Where “and” joins values, the source holds several entries; their conditions need not be identical. Equal values may be shown once. The source holds several records for some structures; these can differ, active in one and inactive in another. Calls of active or inactive are those of the source.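 Rule for the calls, unless noted: active = inhibition at or above 50% relative to wild type and mutant plate controls; inactive = inhibition below 50%.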

What was measured:
[1] = inhibitors of TNFa-induced NFkB p65 translocation, primary screen, imaging, HUVEC, MLSMR starter and 10KST1 sets (AID 438;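 active = inhibition above 20% together with a positive visual image hit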;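 note: compound added about 3h40 before a 20 min TNFalpha stimulation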;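 for inhibition: signal is the nuclear over cytoplasmic p65 intensity ratio per well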); conditions: HUVEC TNFa-induced p65 nuclear translocation; cell count: measured here: nuclei count (cytotoxicity indicator), at 2.08 µM; inhibition: at 2 µM, stronger effect = higher value, 0% TNFa-plus-vehicle, 100% no-TNFa wells
[2] = inhibitors of mutant huntingtin aggregation, primary screen, imaging, exon1htt(103Q)mCFP cells, high-content imaging (AID 483;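 active = visual image review flags a hit and inhibition of aggregation exceeds 20%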;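 note: compound exposure lasted 3 days before fixation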;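 for nuclei count: percent of the per-plate median nuclei count of sample wells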); conditions: exon1htt(103Q)mCFP cell line, aggregate imaging, at 2 µM; inhibition of aggregation: stronger effect = higher value; nuclei count: measured here: cell count, toxicity
[3] = inhibitors of E-selectin induction by TNFa, primary screen, imaging, HUVEC, immunofluorescence, MLSMR starter and 10KST1 sets (AID 487;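 active = visually confirmed hit in the image check and inhibition above 20%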;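 for inhibition: signal is fraction of cell area covered by stained E-selectin grains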;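 for nuclei count: 100% = median nuclei count of all wells on the same plate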); conditions: HUVEC TNFalpha-induced E-selectin immunofluorescence imaging, at 2 µM; inhibition: stronger effect = higher value; nuclei count: measured here: cell number, toxicity
[4] = DUSP6 inhibitors restoring Erk phosphorylation by chemical complementation, primary imaging in DUSP6-transfected HeLa (AID 609;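 active = compounds giving at least 50% inhibition in the cell-based MKP-3 phosphatase rescue imaging test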;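 for inhibition: phospho-Erk level distribution per well compared with pooled transfected vehicle control wells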); conditions: HeLa MKP-3 transfected, phospho-Erk imaging KS statistic, at 10 µM, cells stimulated with TPA for 15 min
[5] = biological target: Dual specificity protein phosphatase 6 (Homo sapiens) (UniProt Q16828); experiment: as above; conditions: HeLa MKP-3 transfected, phospho-Erk imaging KS statistic; at 10 µM; stronger effect = higher value; cells stimulated with TPA for 15 min
[6] = biological target: Voltage-gated potassium channel subunit beta-2 (Rattus norvegicus) (UniProt P62483); experiment: KvBeta enzyme negative modulators, primary screen, biochemical, NADPH fluorescence (AID 622;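 active = fluorescence slope higher than the sample average by over 3 SD, cut at about -0.22 in these data, passing the limit was not always enough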;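 note: slope of raw intensity against log time taken from 70 to 1610 s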); conditions: recombinant KvBeta, 4-cyanobenzaldehyde reduction, at 10 µM, stronger effect = higher value
[7] = biological target: Voltage-gated potassium channel subunit beta-2 (Rattus norvegicus) (UniProt P62483); experiment: KvBeta positive modulators, primary screen, biochemical, NADPH fluorescence (AID 623;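 active = NADPH fluorescence slope more negative than the mean of all samples by about 3 SD, 99.7% confidence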;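 note: fluorescence intensity change per second fitted from 20 to 320 s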); conditions: Recombinant KvBeta, NADPH fluorescence decrease slope, 10 min; at 10 µM; stronger effect = lower value
[8] = biological target: Alpha-2C adrenergic receptor (Homo sapiens) (UniProt P18825); experiment: modulators of alpha2C/GIRK thallium flux, primary screen, cell-based, HEK293 alpha2C/GIRK1/2 (AID 624;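 active = fluorescence slope after compound addition differing from the mean of all screened samples at 99.7% confidence, in either direction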;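 note: slope of fluorescence ratio to pre-addition baseline per second over 15 to 24 s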); conditions: thallium flux BTC fluorescence, at 10 µM, actives lie on both sides
[9] = inhibitors of larval lipid processing in zebrafish, primary screen, whole organism, PED6 fluorescence, gall bladder and intestine (AID 686;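 active = a full or partial loss of lipid-probe fluorescence in the fish gall bladder, intestine or both, judged by eye; inactive = no fluorescence loss, or compound toxic to the fish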;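 note: larvae 5 to 7 days old with five fish per well; signal comes from phospholipase A2 cleavage of quenched PED6 carried via bile; overnight exposure to compound and PED6 before scoring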); conditions: Zebrafish larvae PED6 lipid processing, fluorescence scoring; screened at 20 µM (by protocol)
[10] = inhibitors of Chlamydomonas gravitaxis, primary screen, whole organism, Chlamydomonas reinhardtii, WT vs cilia-less mutant, absorbance, 96-well (AID 463189); conditions: OD600 absorbance, 2 days, at 10 µM, stronger effect = higher value;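 note: 0% = wild type cc124 cells in DMSO and 100% = ciliumless bld1 mutant cells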
[11] = inhibitors of Sendai virus-induced IRF3 signaling, primary screen, TLR/RLR signaling modifier project, cell-based, Sendai virus stimulus, luciferase, 10K MLSCN set (AID 602276;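 active = inhibition at or above 50% at 10 µM; inactive = inhibition below 50%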;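 note: firefly luciferase from ISG56 promoter only with Renilla not read in this screen; 0% = Sendai virus plus DMSO and 100% = medium plus DMSO without virus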); conditions: HEK293 RL24 IRF3 luciferase reporter, at 10 µM, stronger effect = higher value
[12] = inhibitors of poly I:C-induced TLR3 signaling, primary screen, cell-based, poly I:C stimulus, luciferase, 10K MLSCN set (AID 602277;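 active = inhibition of the reporter signal at or above 50%; inactive = inhibition below 50%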); conditions: HEK293-TLR3 RL24 IRF3 luciferase reporter, at 10 µM, stronger effect = higher value
[13] = biological target: Muscarinic acetylcholine receptor M4 (Homo sapiens) (UniProt P08173); experiment: compounds altering M4/GIRK thallium flux, either direction, primary screen, M4 allosteric agonist project, cell-based, HEK293 M4/GIRK, BTC-AM (AID 625;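 active = fluorescence slope after compound addition differing from the mean of all tested samples at 99.7% confidence, mostly higher but some lower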;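 note: thallium influx through GIRK channels coupled to M4 in HEK293 cells with BTC-AM dye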); conditions: at 10 µM, actives lie on both sides
[14] = measured here: cell density z-score
[15] = measured here: nuclear c-Myc green intensity z-score
[16] = measured here: nuclear pErk red intensity z-score, stronger effect = higher value

Sequence of Dual specificity protein phosphatase 6 (Homo sapiens) (Q16828 whole entry, looked up): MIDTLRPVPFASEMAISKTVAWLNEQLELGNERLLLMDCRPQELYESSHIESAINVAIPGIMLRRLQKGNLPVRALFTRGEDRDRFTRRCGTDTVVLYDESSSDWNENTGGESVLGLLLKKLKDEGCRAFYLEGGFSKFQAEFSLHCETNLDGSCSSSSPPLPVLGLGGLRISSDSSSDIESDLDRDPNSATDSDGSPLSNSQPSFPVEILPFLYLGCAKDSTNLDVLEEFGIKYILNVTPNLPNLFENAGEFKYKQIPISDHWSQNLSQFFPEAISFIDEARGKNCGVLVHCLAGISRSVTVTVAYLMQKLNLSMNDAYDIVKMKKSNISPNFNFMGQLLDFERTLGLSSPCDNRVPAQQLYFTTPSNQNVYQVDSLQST
Sequence of Voltage-gated potassium channel subunit beta-2 (Rattus norvegicus) (P62483 whole entry, looked up): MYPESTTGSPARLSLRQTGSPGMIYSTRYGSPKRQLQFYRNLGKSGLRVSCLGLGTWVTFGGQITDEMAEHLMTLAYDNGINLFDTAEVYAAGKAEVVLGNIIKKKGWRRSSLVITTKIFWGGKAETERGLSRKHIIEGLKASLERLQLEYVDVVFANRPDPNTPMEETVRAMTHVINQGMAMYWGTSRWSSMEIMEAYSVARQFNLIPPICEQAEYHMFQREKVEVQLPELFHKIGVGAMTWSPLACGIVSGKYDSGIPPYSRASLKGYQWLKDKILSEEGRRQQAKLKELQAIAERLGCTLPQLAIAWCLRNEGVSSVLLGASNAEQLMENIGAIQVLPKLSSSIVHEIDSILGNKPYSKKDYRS
Sequence of Alpha-2C adrenergic receptor (Homo sapiens) (P18825 whole entry, looked up): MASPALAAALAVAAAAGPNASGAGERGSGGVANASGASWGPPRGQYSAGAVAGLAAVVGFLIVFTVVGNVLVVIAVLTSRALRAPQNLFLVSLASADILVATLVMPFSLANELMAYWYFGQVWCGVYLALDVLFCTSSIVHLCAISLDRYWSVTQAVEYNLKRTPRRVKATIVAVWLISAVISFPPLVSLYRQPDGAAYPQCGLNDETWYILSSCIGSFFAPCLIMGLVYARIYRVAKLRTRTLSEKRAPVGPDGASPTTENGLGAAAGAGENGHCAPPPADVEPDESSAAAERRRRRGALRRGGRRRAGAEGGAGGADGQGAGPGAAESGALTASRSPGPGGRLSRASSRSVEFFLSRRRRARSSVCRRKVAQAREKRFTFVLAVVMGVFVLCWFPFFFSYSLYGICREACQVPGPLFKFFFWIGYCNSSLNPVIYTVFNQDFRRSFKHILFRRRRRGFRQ
Sequence of Muscarinic acetylcholine receptor M4 (Homo sapiens) (P08173 whole entry, looked up): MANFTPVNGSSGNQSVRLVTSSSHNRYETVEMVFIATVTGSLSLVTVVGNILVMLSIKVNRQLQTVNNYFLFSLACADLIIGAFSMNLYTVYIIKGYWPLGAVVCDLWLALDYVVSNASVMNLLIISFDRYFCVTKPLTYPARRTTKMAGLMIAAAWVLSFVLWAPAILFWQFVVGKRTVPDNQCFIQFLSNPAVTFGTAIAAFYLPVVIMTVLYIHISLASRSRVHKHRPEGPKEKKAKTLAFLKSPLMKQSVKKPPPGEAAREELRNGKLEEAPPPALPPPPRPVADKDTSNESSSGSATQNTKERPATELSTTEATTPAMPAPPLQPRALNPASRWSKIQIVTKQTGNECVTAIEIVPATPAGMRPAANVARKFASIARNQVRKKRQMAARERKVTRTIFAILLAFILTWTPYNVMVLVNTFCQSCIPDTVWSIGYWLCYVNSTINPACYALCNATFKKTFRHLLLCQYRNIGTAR

| SMILES | cell count [1] | inhibition [1] | inhibition of aggregation [2] | nuclei count [2] [%] | inhibition [3] | nuclei count [3] [%] | z-score [4, 14] | z-score [4, 15] | z-score [4, 16] | inhibition [5] | fluorescence slope [6] | NADPH fluorescence slope [7] | slope [8] | outcome [9] | inhibition [10] | inhibition [11] | inhibition [12] | fluorescence slope [13] |
| --- | --- | --- | --- | --- | --- | --- | --- | --- | --- | --- | --- | --- | --- | --- | --- | --- | --- | --- |
| NCc1ccc(S(N)(=O)=O)cc1 | 705 | -2.8% (inactive) | 26.6% (inactive) | 107 | -71.2% (inactive) | 118 | 0.933 | -0.356 | -0.92 | 21.2% (inactive) | -0.453 (inactive) | -9.2e-05 (inactive) | 0.00484 (inactive) | inactive | 1.96% (inactive) | 14% (inactive) | 32.7% (inactive) | – |
| Cc1ccc(C2/C(=C(/O)c3cnn(-c4ccccc4)c3C)C(=O)C(=O)N2CCN2CCOCC2)o1 (stereo not given) | 520 | -2.8% (inactive) | 10.2% (inactive) | 100 | -56.6% (inactive) | 126 | -0.925 | 1.9 | -0.672 | -10.5% (inactive) | -0.531 (inactive) | -4.5e-05 (inactive) | 0.00497 (inactive) | inactive | -18.9% (inactive) | -28.4% (inactive) | -75.5% (inactive) | – |
| Cc1nc2sccn2c(=O)c1CCN1CCC(=C(c2ccccc2)c2ccc(F)cc2)CC1 | 635 | -7.7% (inactive) | 5% (inactive) | 114 | -100% (inactive) | 123 | -1.15 | 0.767 | 0.616 | 17.3% (inactive) | -0.433 (inactive) | -1.2e-05 (inactive) | 0.00383 (inactive) | inactive | 24.7% (inactive) and 164% (active) | 18.4% (inactive) | 19.4% (inactive) | – |
| CCOC(=O)c1ccc2nc(NC(NC(C)=O)(C(=O)OC)C(F)(F)F)sc2c1 (stereo not given) | 520 | -8.2% (inactive) | -4% (inactive) | 93.1 | -23.9% (inactive) | 130 | 1.37 | -0.549 | -0.534 | 9.42% (inactive) | -0.458 (inactive) | -9.4e-05 (inactive) | – | inactive | -10.3% (inactive) | 133% (active) | 99% (active) | 0.00434 (inactive) |
| CCOC(=O)C1(C(=O)OCC)C(c2ccccc2)CC(O)N1C(C)=O (stereo not given) | 820 | -8.8% (inactive) | -55.9% (inactive) | 103 | -65.8% (inactive) | 126 | -0.838 | 1.16 | -0.266 | 32.3% (inactive) | -0.351 (inactive) | -2.6e-05 (inactive) | – | inactive | 33.6% (inactive) | 15% (inactive) | 22.6% (inactive) | 0.00504 (inactive) |
